Rows were chosen to be rich in hits. Some 9.4% of all compounds tested hit in one or more screens of this group.
NPC1 promoter act – qHTS Assay for NPC1 Promoter Activators; 2.4% of 320,000 active; AID 485313, 2010; Huh7 NPC1 promoter luciferase reporter, 24 h; Potency, µM (doses to about 9.22 µM), without a hit: top-dose activation, usual class: activators; further: % of control where 0% means no effect; nearly all actives have a fitted effect of over 60% in size
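Stably transfected Huh7 (NPC1 promoter→luciferase), 1500 cells/well in Opti-MEM + 10% FBS, 2 h settle, then compound 24 h at 37 °C. Luminescence after 10 min with Amplite reagent.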
ELG1 genotox – qHTS screen for small molecules that induce genotoxicity in human embryonic kidney (HEK293T) cells expressing luciferase-tagged ELG1; HEK293T ELG1-luciferase reporter, luminescence, 16 h; Potency, µM (doses to about 46 µM), for the others: at the top dose activity change, positive = activation, most hits filed as activators; 1.3% of 330,000 active; further: % of control where 0% means no effect; nearly all actives have a fitted effect of over 60% in size
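Genotoxic stress is detected as increased luminescence from luciferase-tagged ELG1 in HEK293T cells, measured with ONE-Glo after a 16 hr treatment at 37 °C.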
Rab9 promoter act – qHTS Assay for Rab9 Promoter Activators | 2.8% of 320,000 active | Potency, µM (doses to about 9.22 µM), for the others: at the highest dose activation, negative = inhibition, most hits filed as activators | Huh7 Rab9 promoter-luciferase reporter, luminescence, 24 h; further: % of control where 0% means no effect; nearly all actives have a fitted effect of over 60% in size
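Huh7 cells stably carrying Rab9 promoter–luciferase reporter, plated 1500 cells/well, compound added after 2 h and incubated 24 h at 37 °C; luciferase luminescence then read after 10 min with detection reagent.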
SMN2 splice up – qHTS Assay for Enhancers of SMN2 Splice Variant Expression; 2.8% of 210,000 active; HEK293 SMN2-luciferase splicing reporter, luminescence, 30-36 h; Potency, µM (series often up to 46.1 µM), for the others: at the highest dose activity change, positive = activation, most hits filed as activators; AID 1458, 2008; further: % of control where 0% means no effect; nearly all actives have a fitted effect of over 55% in size
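HEK293 cells carry an SMN2 […]–luciferase reporter in which exon 7 inclusion puts luciferase in frame. Cells were plated 10-12 h before compound addition, then incubated 30-36 h at 37C. ONE-Glo luminescence was read; sodium butyrate at 4.5 mM final served as control.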
ELG1 repair inh – qHTS screen for small molecules that inhibit ELG1-dependent DNA repair in human embryonic kidney (HEK293T) cells expressing luciferase-tagged ELG1 | 2.3% of 330,000 active | Potency, µM (doses to about 46.1 µM), for the others: at the top dose activity change, negative = inhibition, actives largely listed as inhibitors | HEK293T ELG1-luciferase reporter, luminescence, 16 h; DNA damage induced by 5-fluorouridine; further: on the % scale 0 is the no-effect control and ±100 the full control effect; nearly all actives have a fitted effect of over 55% in size
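Quantitative HTS, concentration-response format. 2,000 cells/well co-treated with 5-fluorouridine and compound, 16 hr in 5% CO2 at 37 °C; ONE-Glo luminescence read after 30 min.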
FLuc modulator – qHTS profiling assay for firefly luciferase inhibitor/activator using purifed enzyme and Km concentrations of substrates (counterscreen for miR-21 project); purified FLuc, Km substrates, luminescence inhibition; Luciferin 4-monooxygenase (Photinus pyralis), P08659; AID 588342, 2011; 6.9% of 360,000 active; Potency, µM (highest dose often 57.5 µM), for the others: at the top dose activity change, negative = inhibition, hits mostly inhibitors;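 further: plate controls were vehicle for no effect and reference inhibitor for full effect; nearly all actives have a fitted effect of over 55% in size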
Target sequence (P08659 whole entry, looked up): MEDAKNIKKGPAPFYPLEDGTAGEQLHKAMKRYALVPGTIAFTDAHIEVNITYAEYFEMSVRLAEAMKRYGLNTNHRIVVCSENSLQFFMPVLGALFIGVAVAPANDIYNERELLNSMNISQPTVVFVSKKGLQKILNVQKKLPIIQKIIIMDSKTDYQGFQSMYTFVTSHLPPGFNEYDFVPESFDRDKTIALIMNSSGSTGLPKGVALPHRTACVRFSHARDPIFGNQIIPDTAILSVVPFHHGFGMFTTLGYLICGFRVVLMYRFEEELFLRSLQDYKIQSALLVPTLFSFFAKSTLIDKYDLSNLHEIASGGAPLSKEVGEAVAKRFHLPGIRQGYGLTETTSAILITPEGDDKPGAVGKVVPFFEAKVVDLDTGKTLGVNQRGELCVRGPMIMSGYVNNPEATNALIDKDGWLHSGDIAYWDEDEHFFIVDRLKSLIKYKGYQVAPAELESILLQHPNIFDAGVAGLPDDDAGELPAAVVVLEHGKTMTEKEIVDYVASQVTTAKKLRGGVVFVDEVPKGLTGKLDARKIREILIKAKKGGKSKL
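Purified P. pyralis luciferase, 10 nM final, with Km-level 10 uM D-luciferin and 10 uM ATP in 50 mM Tris acetate pH 7.5, 10 mM Mg acetate, 0.01% Tween-20, 0.05% BSA; 6-point qHTS titration about 60 µM downward; luminescence read.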
* marks the source's active call; other numbers are inactive results; u = inconclusive; x = no result shown; [ ] = dose if it differs, or a comment. The call rests on the fitted dose curve; in most records, active means well fitted curve in the direction sought with a large enough effect; inconclusive means small, poorly fitted or top-dose-only effect, or another doubt; inactive means no such curve, though single readings can be large; an effect the other way counts as inactive or inconclusive. Potency means the concentration at half of the fitted maximal effect.

SMILES | NPC1 promoter act | ELG1 genotox | Rab9 promoter act | SMN2 splice up | ELG1 repair inh | FLuc modulator
COc1ccccc1-c1nnc(-c2ccc(N3CCOCC3)cc2)o1 | u | 16% | u | 5.6µM* | u | 19µM*
CCCOC(=O)c1cccc(Nc2nc(-c3cccnc3)nc3ccccc23)c1 | 0% | -12% | 0% | -79% | 13µM* | -11%
COCC1CCCN(C(=O)c2ccc3nc(Cc4cccc(Cl)c4)oc3c2)C1 (configuration not stated) | 3.2µM* | u | 2.2µM* | x | u | 13µM*
CC1CCN(c2ccc(NC(=O)c3ccc([N+](=O)[O-])o3)cc2)CC1 | u | 3.7µM* | 2µM* | x | u | 1.1µM*
CCCNC(=O)Nc1cc(S(=O)(=O)CC)ccc1O | -3% | -4% | -2% | x | 8% | 5%
COc1cccc(OC(=O)CSc2nnc(-c3ccc4c(c3)OCO4)o2)c1 | x | x | x | x | x | -5%
Cc1cc(C(=O)N/N=C/c2ccc3c(c2)OCO3)c2ccccc2n1 | -32% | 5% | -23% | x | u | -18%
COc1ccccc1C(=O)Nc1ccc(C(=O)OCc2cc(=O)n3c4c(sc3n2)CCCC4)cc1 | x | x | x | x | x | -8%
CC(NC(=O)CSc1nc(-c2cccc(Cl)c2)nc2cc(=O)[nH]n12)c1nc2ccccc2n1C (configuration not stated) | x | x | x | x | x | -6%
CC(=O)c1ccc(N2CCN(C(=O)c3nn(Cc4ccccc4)c(=O)c4ccccc34)CC2)cc1 | 2% | -10% | 13% | 5% | 9.2µM* | -14%
CCS(=O)(=O)N1CCc2cc(C(=O)NC(C)c3ccccc3)ccc21 (configuration not stated) | x | x | x | x | x | -2%
COc1ccc(NC(=O)CSc2ccc3nnc(-c4ccccn4)n3n2)cc1 | 0% | 11% | 0% | x | -2% | 7%
Cc1csc2nc(CCNS(=O)(=O)c3cccs3)cn12 | u | 21µM* | u | 15% | u | 24µM*
COc1cc(C2C(=O)N(C3CCCCCC3)CC(=O)N2CCC2=CCCCC2)ccc1OC(C)C (configuration not stated) | x | x | x | x | x | -3%
Cc1nnc(N/N=C\c2ccc(-c3cccc(C(=O)O)c3)o2)n1N | -1% | 0% | u | -10% | -16% | 11µM*
COC(=O)c1cccc(NC(=O)/C=C/c2ccc([N+](=O)[O-])cc2)c1 | 8% | -4% | 2% | -10% | u | 2.4µM*
CCn1c(=O)c2c(n3c(=S)[nH]nc13)-c1ccccc1CC21CCCCC1 | -5% | 5% | 2% | -18% | -8% | 15µM*
COc1ccc(-c2nc3cnc(N4CCNCC4)nc3n(-c3ccccc3)c2=O)cc1 | x | x | x | -59% | x | x
COc1ccc(Cl)cc1N=C1NC(=O)CC(C(=O)Nc2ccccc2C(F)(F)F)S1 (configuration not stated) | x | x | x | -5% | x | u
Oc1cc(CN2COc3ccccc32)c(O)cc1CNC1CCCCC1 | x | x | x | 4%[9.22 µM] | x | x
CCCN(C(=O)c1cc2c(=O)oc3ccccc3c2s1)c1ccc(CC)cc1 | x | x | x | 5% | x | -1%
Cc1cc(C)cc(N=c2c([N+](=O)[O-])nn(-c3ccc4c(c3)OCCO4)n2O)c1 | -29% | -12% | -36% | -17% | 1% | -17%
Cc1ccc(-c2ccc(/C=N/N3C(=O)C4C5C=CC(C6CC56)C4C3=O)o2)c([N+](=O)[O-])c1 (configuration not stated) | 1% | 0% | -3% | -40% | -26% | u
COc1ccccc1-c1ncnn1-c1sc2c(c1C#N)CCCCC2 | x | x | x | -5% | x | 1.5µM*
COc1ccccc1OCc1ccc(C(=O)N(C)C)o1 | 2% | 18% | -8% | u | u | u
SMILES | NPC1 promoter act | ELG1 genotox | Rab9 promoter act | SMN2 splice up | ELG1 repair inh | FLuc modulator
N#Cc1ccc(/C=N/NC(=S)Nc2ccc(S(=O)(=O)N3CCOCC3)cc2)cc1 | -4% | -5% | -4% | x | -10% | -17%
Cc1nc(N2CCC(C)CC2)c2c(C)c(C(=O)Nc3ccc(C(F)(F)F)cc3)sc2n1 | -9% | u | -1% | -57% | -10% | 2%
COc1ccc(/C=C2\SC(=S)N(C(C)C(=O)NC3C=CS(=O)(=O)C3)C2=O)cc1 (configuration not stated) | 11% | 1% | 15% | x | u | 17µM*
Cn1ccc(C(=O)Nc2sc3c(c2C(N)=O)CCCCC3)n1 | 1µM* | 0.46µM* | 0.5µM* | x | u | 0.6µM*
CCCNC(=O)c1cn(CC)c2cc(N3CCN(C(=O)c4ccco4)CC3)c(F)cc2c1=O | 4% | -10% | 6% | x | 13µM* | 0%
CCn1cc(C(=O)NCc2cccc(F)c2)c(=O)c2cc(F)c(N3CCN(C(=O)c4ccco4)CC3)cc21 | -8% | -15% | -11% | -28% | 13µM* | 0%
Cc1ccc(-c2noc(/C=C/c3ccccc3)n2)cc1 | u | 19% | u | u | u | 9.5µM*
O=C1N[C@@H](c2ccccc2)COC(=O)[C@@H](Cc2ccc(F)cc2)CC/C=C/C[C@@H]1CC(=O)N(CCO)Cc1ccccc1 | x | -9% | x | x | 26µM* | x
CCCS(=O)(=O)c1c(S(=O)(=O)CCC)c2cc(CC)ccn2c1C(=O)c1ccc(Cl)cc1 | x | x | x | -4% | x | -4%
CCOC(=O)c1c(/N=C/N(C)C)sc(/C=N/Nc2ccccc2)c1-c1ccccc1Cl | -3% | -2% | 2% | x | 21µM* | 12µM*
O=C(Nc1ccccn1)c1ccc(S(=O)(=O)N2CCCC2)cc1 | 15% | 13% | 20% | x | u | u
COc1ccc(OC)c(CNS(=O)(=O)c2c(C(=O)N3CCCCCC3)c(C)n(C)c2C)c1 | x | x | x | x | x | -1%
Cc1csc(NC(=O)CSCC(=O)O)c1-c1nc2ccccc2s1 | -4% | 4% | 0% | x | u | -5%
O=C(c1cc(Cl)nc2ccccc12)N1CCCCC1 | 3% | -2% | 4% | -17% | -8% | 6%
Cc1cc(C(=O)Nc2nnc(C(F)(F)F)s2)cs1 | u | 0% | u | x | u | 12µM*
CCCN(C1CCS(=O)(=O)C1)S(=O)(=O)c1ccc(F)cc1 (configuration not stated) | -1% | -2% | -9% | x | 12% | -1%
COc1ccc(CN(C(=O)/C=C/C(=O)c2ccc(OC)cc2O)C(C(=O)NC2CCCCC2)c2ccncc2)cc1 (configuration not stated) | -2% | -11% | -9% | -11% | 16µM* | 4%
Cc1ccc(-n2ncc3c(NNC(=O)c4ccco4)ncnc32)cc1Cl | 15% | u | 9% | x | u | 8.5µM*
Cc1ccc(Cl)cc1-n1c(=O)c2sc3ccccc3c2n(CC(=O)NC2CCCCC2)c1=O | x | x | x | -3% | x | 1%
CN(C)CCC=C1c2ccccc2C=Cc2ccccc21 | -8%[46.1 µM] | 4% | -21%[46.1 µM] | -10%[9.22 µM] | -4% | 0%
COc1ccc(OC)c(C2CC(=O)c3c([nH]c(C(=O)OCC4CCCO4)c3C)C2)c1 (configuration not stated) | -4% | -13% | 1% | -17% | 10µM* | -13%
Cc1nn(-c2cccc(C(F)(F)F)c2)c(Cl)c1/C=N/Nc1cccc(C(=O)O)c1 | 0.11µM* | 0.41µM* | 0.1µM* | 0.4µM* | u | 1.5µM*
COc1ccc(/C=N/NC(=O)c2sc3nc(C)cc(C)c3c2N)cc1 | 2% | 3% | 2% | x | 16% | 9.5µM*
O=c1nc(N/N=C/c2c[nH]c3ccccc23)cn[nH]1 | 2.5µM* | 10µM* | 2µM* | x | u | 12µM*
